TEAD-YAP block: TEAD-YAP interaction inhibition | HEK-TIYL cells, TEAD-Gal4/YAP UAS-luciferase luminescence | inhibition, % at 9.12 µM | hit rate 1.4% among 640,000 | AID 1259422; in the data active = inhibition above about 32%;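 note: 0% = median of test compound wells and 100% = reference inhibitor wells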
GPR151 ag: activators of human GPR151; PathHunter beta-arrestin GPR151 cells, luminescence; activation, % at 11.2 µM; hit rate 1% among 650,000; in the data active = activation above about 4.9%;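 note: 0% = median of compound wells and 100% = cells with positive control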
MITF primary: blocks human microphthalmia-associated transcription factor. AlphaScreen MITF homodimerization, bead proximity signal. inhibition, % at 2.6 µM. hit rate 0.91% among 650,000. AID 1259374; in the data active = inhibition above about 50%;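 note: 0% = vehicle wells with protein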
Target sequence (O75030 whole entry, looked up): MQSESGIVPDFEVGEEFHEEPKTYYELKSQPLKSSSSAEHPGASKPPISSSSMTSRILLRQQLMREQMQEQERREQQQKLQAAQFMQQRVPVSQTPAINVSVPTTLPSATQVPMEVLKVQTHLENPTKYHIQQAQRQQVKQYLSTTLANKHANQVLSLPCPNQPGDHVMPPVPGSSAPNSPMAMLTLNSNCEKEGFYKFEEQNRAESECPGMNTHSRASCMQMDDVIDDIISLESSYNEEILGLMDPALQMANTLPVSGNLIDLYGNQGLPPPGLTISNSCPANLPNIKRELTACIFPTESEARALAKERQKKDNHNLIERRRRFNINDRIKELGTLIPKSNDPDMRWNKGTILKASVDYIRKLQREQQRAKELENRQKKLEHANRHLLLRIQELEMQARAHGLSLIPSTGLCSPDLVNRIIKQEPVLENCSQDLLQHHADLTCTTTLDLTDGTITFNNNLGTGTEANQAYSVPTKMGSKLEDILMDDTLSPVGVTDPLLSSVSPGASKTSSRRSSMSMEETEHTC
FBW7 act: human FBW7 E3 ligase activation, primary screen; normalized activity (activation), % at 26.1 µM; AlphaScreen FBW7–phospho-cyclin E peptide binding, activator screen; Q969H0; hit rate 0.13% among 650,000; in the data active = normalized activity above about 1.9%;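 note: purified mutant Fbw7 with reduced substrate affinity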
MITF inh conf: confirmation of human MITF inhibitors; shares compounds with MITF primary; AlphaScreen MITF homodimerization, biotin/His-MITF beads; inhibition, % at 2.6 µM; hit rate 16% among 4,700;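 active = inhibition above a cutoff derived from the DMSO control wells, cut at about 28% in these data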;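 note: 0% = MITF dimer wells with DMSO only; inhibitors lower the bead chemiluminescence by keeping MITF from dimerizing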
AS interf DR: optically interferes with AlphaScreen signal in dose response; hit rate 6% among 480; AlphaScreen optical interference counterscreen, cell-free; shares compounds with MITF primary; IC50, µM; AID 1259373; call rule not given here
AS interf ctr: AlphaScreen optical interference, counter-screen. shares compounds with MITF primary. LysRS AlphaScreen counterscreen, signal interference, triplicate. inhibition, % at 2.6 µM. hit rate 7.6% among 4,700;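 active = inhibition above a cutoff derived from the DMSO control wells, cut at about 30% in these data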
* marks the source's active call; other numbers are inactive results; · = not tested or not shown. Only some compounds are listed: those with a hit (about 3.5% of all), similar ones and a draw of the others.

SMILES	TEAD-YAP block	GPR151 ag	MITF primary	FBW7 act	MITF inh conf	AS interf ctr	others
Fc1ccc(CN2CCN(C3CCC(c4ccccc4)CC3)CC2)cc1 (centres undefined)	-0.8	0.7	65.8*	0.0	1.1	8.6
COc1cccc(CN2CCN(CCO)CC2)c1O	3.3	-0.6	14.1	0.1	·	·
Cc1cc(/C=C2/C(=N)N3C(=NC2=O)SN=C3S(C)(=O)=O)c(C)n1-c1ccccc1F	3.5	-1.5	15.0	0.7	·	·
Cc1ccc(C)c(NNC(=O)C(=O)NNc2cc(C)ccc2C)c1	-2.2	1.0	50.8*	-0.2	1.8	-4.4
O=C(O)c1ccc(N=Cc2cc(Br)ccc2O)cc1	5.2	-0.5	2.7	0.0	·	·
CNCC(=O)Nc1c2c(nc3c1CCC3)CCCC2	0.2	-0.3	61.4*	0.0	-1.9	-1.2
COc1ccc(S(=O)(=O)N2CCC(N3CCN(C)CC3)CC2)cc1	5.0	-0.7	73.3*	0.0	1.8	6.1
Cc1[nH]c(=O)[nH]c1C(=O)CCCCC(=O)OCC(=O)Nc1ccccn1	-2.8	0.0	115.6*	-0.7	118.2*	97.4*
CCCS(=O)(=O)N1CC(=O)N(c2ccc(C)c(C)c2)C(C)(C(=O)NC2CCCCC2)C1 (centres undefined)	-2.4	-1.1	4.0	0.1	·	·
O=C1CCCN1CCCNc1ccc(Cl)nn1	0.8	-1.5	83.7*	-0.2	7.6	9.0
Cc1ccnc(Nc2ccc(NCCNC(=O)c3ccc(F)cc3Cl)nn2)c1	3.5	-0.4	80.5*	-1.2	43.2*	82.7*
COc1cccc(OC)c1C(=O)N1CCN(Cc2ccccc2C)CC1	0.5	-0.7	71.2*	0.3	7.6	-6.4
CCCCn1c(=O)[nH]c(=O)c2c1nc(-c1ccc([N+](=O)[O-])o1)n2C	15.1	0.0	79.0*	-0.2	66.5*	5.2	AS interf DR=>7
CCn1nc(C(=O)N(CC2CCCO2)c2nc3ccc(C)cc3s2)cc1C (centres undefined)	-19.1	2.2	9.6	0.0	·	·
Fc1ccc(CN2CCN(CCCc3ccccc3)CC2)cc1	-4.0	-1.3	58.6*	0.0	5.0	-0.2
COc1cc(CN2CCN(Cc3ccccc3Cl)CC2)cc2c1OCO2	-2.5	-1.0	75.6*	0.1	14.6	12.0
CCCCNc1nnnc2c1sc1nc(N3CCOCC3)c3c(c12)CC(C)(C)OC3	-1.6	0.4	12.1	-0.1	·	·
O=S(=O)(c1cccs1)N1CCN(Cc2csc(-c3ccc(Cl)cc3)n2)CC1	-9.7	1.6	-0.6	0.0	·	·
C/C(CC(=O)Nc1ccc(Cl)c(Cl)c1)=N\NC(=O)c1ccccc1	-59.2	-2.2	-9.9	-0.1	·	·
Cc1ccc(NC(=O)CC2S/C(=N\N=C3\CSC(=O)N3)NC2=O)cc1 (centres undefined)	-7.7	0.7	82.2*	-0.3	68.0*	100.1*
OC1CCN(c2cc(-c3cccnc3)nc(-c3ccccc3)n2)CC1	12.4	-0.5	71.4*	-0.1	4.6	11.7
COc1ccc(OC)c(C=C2C(=O)OC(C)(c3ccccc3)OC2=O)c1 (centres undefined)	-8.3	0.6	22.2	-0.1	·	·
CC(C)OCCCNC(=O)C(C(=O)c1ccc(F)cc1)n1ccccc1=O (centres undefined)	-10.3	-0.4	-1.8	0.1	·	·
COc1cccc(C(=O)NC(=S)N2CCN(c3ccc([N+](=O)[O-])cc3)CC2)c1	1.5	-0.1	71.6*	0.0	4.9	32.6*
Nc1ccc(-c2nc3cc(N)ccc3o2)c(O)c1	-14.9	-2.8	-4.3	0.1	·	·
SMILES	TEAD-YAP block	GPR151 ag	MITF primary	FBW7 act	MITF inh conf	AS interf ctr	others
COC(=O)CCN1CCN(S(=O)(=O)c2ccc(OC)cc2)CC1	4.8	0.1	59.5*	0.0	-9.4	-3.8
CN1CCC(N(C)Cc2ccc(Cl)cc2)CC1	-11.2	1.4	52.7*	-0.1	-4.7	-0.3
Cc1cc(C)cc(OCCCCn2cncn2)c1	-0.2	0.2	61.5*	-0.5	0.8	4.7
CCOC(=O)c1c(NC(=O)CN2CCN(C)CC2)sc2c1CC(C)(C)NC2(C)C	5.9	0.9	53.4*	-0.3	-1.6	0.9
CCOc1ccc(NC(=O)CSc2nnc(-c3ccncc3)n2CCCN(C)C)cc1	3.3	-0.8	53.3*	-0.1	9.3	8.5
O=C(Nc1nc2c(s1)CCCC2)c1ccccc1I	-75.0	2.3	-1.9	-0.1	·	·
CN(C)C(=O)Cn1nc(C(=O)N2CCOCC2)cc1-c1cccs1	4.1	0.9	12.5	0.2	·	·
Nc1nc(N2CCN(Cc3ccc4c(c3)OCO4)CC2)nc2c1ncn2CCN1CCCC1=O	-1.7	-1.0	9.8	-0.1	·	·
N#CC1=C(SCC(=O)Nc2ccccc2Cl)NC(=O)CC1c1ccc(F)cc1 (centres undefined)	6.0	-0.2	2.5	-0.1	·	·
Cc1ccc([N+](=O)[O-])cc1N1C(=O)C2CC=C(Cl)CC2C1=O (centres undefined)	-2.4	-0.4	-6.5	0.0	·	·
CCOc1ccccc1OCCN1CCN(c2ccccc2OC)CC1	10.4	-1.5	89.0*	1.2	3.9	25.3
Cn1c(=O)c2c(nc(N3CCN(Cc4ccccc4)CC3)n2Cc2ccccc2)n(C)c1=O	4.3	-0.3	12.4	0.0	·	·
Cc1cccc(Nc2ccc(NCCNC(=O)c3ccc(F)cc3)nn2)n1	15.4	1.1	8.1	0.3	·	·
O=[N+]([O-])c1ccc(CN2CCN(Cc3ccc4c(c3)OCO4)CC2)s1	4.2	0.8	56.4*	0.0	6.8	4.3
Cc1ccc(OCC(=O)N2CC3(C)CC2CC(C)(C)C3)c([N+](=O)[O-])n1 (centres undefined)	6.3	1.3	51.5*	0.2	-8.5	-2.6
Nc1n[nH]c(C(=O)N/N=C/c2cccs2)n1	-4.4	1.5	77.3*	-0.4	51.4*	95.4*
O=C1c2ccccc2C(=O)c2c1nc1ccccn21	3.3	-1.8	-11.2	-0.2	·	·
CCOc1ccccc1N1CCN(C(=O)C2CCN(Cc3cccs3)CC2)CC1	3.0	0.7	50.7*	-0.2	11.0	17.3
CN1CCN(CCCOc2ccc(OCc3ccccc3)cc2)CC1	-40.0	-0.6	58.9*	0.0	3.0	4.9
O=C(COc1ccccc1F)N1CCCCC1	-25.2	2.3	9.8	-0.3	·	·
Cc1ccc(C(=O)/C=C/C=C/C=C/N(C)C)o1	-4.2	-0.6	15.9	-0.4	·	·
COCCNCCCCOc1ccc(OCc2ccccc2)cc1	-28.4	-1.1	65.9*	-0.2	11.4	14.6
CC(=O)N1CCc2c(sc(NC(=O)c3cccc([N+](=O)[O-])c3)c2C#N)C1	-45.4	-2.8	1.6	0.6	·	·
CCOc1ccc(NCC(=O)Nc2ccc(F)cc2)cc1	-26.6	-0.3	68.1*	-0.1	5.4	1.4
COc1ccc(CNCCN2CCOCC2)cc1	-5.3	-0.6	-4.7	-0.1	·	·
SMILES	TEAD-YAP block	GPR151 ag	MITF primary	FBW7 act	MITF inh conf	AS interf ctr	others
O=C1CNC23CCCCC2C(c2ccccc2O3)C1C(=O)N1CCOCC1 (centres undefined)	-1.8	-1.2	-2.3	-0.2	·	·
CCCCCNc1nc(CCC)c2c(c1C#N)CCCC2	2.2	-0.5	16.0	0.2	·	·
CCN1CCN(CCOc2ccc(OCc3ccccc3)cc2)CC1	-31.7	1.0	68.6*	-0.2	8.8	14.5
O=C(NCCN1CCCCC1)c1cccc(CN(C(=O)c2nc3ccc(-c4cn[nH]c4)cc3s2)C2CC2)c1	4.2	-1.0	31.7	0.6	·	·
Oc1ccc(CNc2ccccc2Br)c2cccnc12	6.1	0.0	71.3*	0.1	41.7*	87.4*
COc1ccc(CN2CCC(C(=O)NC(C)C)CC2)c(OC)c1OC	-9.8	0.5	71.2*	-0.1	-13.3	-5.3
O=C(NO)c1ccc(Br)s1	-7.2	0.5	4.9	0.0	·	·
